BCR signal inh = qHTS Assay to Find Inhibitors of Chronic Active B-Cell Receptor Signaling; ABC-DLBCL IkBa-CBG/CBR reporter, luminescence ratio, 4 h; AID 493014, 2011; actives 0.05% (n = 340,000); Potency, µM (highest dose often 46.1 µM), hits mostly inhibitors; active = well fitted inhibition curve with a large enough effect in the signal ratio, with a control signal flat, not every such curve was filed as active; inconclusive = small, poorly fitted or top-dose-only effect, or effect the other way, or a change in a side signal; the % refers to the signal ratio
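TMD8 human ABC-DLBCL cells with doxycycline-inducible IκBα–green luciferase fusion and unfused red luciferase, in 0.5% FBS medium; compounds up to 46 uM, 4 h at 37C. Green/red luminescence ratio, filter-overlap corrected, fitted to concentration-response curves.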
Mito fusion act = qHTS Assay for Small Molecule Inhibitors of Mitochondrial Division or Activators of Mitochondrial Fusion; actives 0.23% (n = 320,000); S. cerevisiae fusion-defective mutant growth rescue, CellTiterGlo 48 h; Potency, µM (titrated, usually from 46.1 µM), usual class: activators; AID 485298, 2010; note: nearly all actives have a fitted effect of over 45% in size
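Temperature-sensitive fusion-defective S. cerevisiae (e.g. fzo1-1, mgm1-5) were grown with compound in YPEG medium (3% ethanol, 3% glycerol) for 48 hours at 37C. Growth rescue was measured as viability by CellTiterGlo luminescence after 10 minutes at ambient.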
RORgamma inh = qHTS for inhibitors of ROR gamma transcriptional activity. Nuclear receptor ROR-gamma (Mus musculus), P51450. Drosophila S2 Gal4-RORgamma UAS-luciferase reporter, 20 h. Potency, µM (series often up to 53.6 µM), actives largely listed as inhibitors. actives 5.4% (n = 310,000); note: nearly all actives have a fitted effect of over 60% in size
Target sequence (P51450 whole entry, looked up, the tested form may be a part): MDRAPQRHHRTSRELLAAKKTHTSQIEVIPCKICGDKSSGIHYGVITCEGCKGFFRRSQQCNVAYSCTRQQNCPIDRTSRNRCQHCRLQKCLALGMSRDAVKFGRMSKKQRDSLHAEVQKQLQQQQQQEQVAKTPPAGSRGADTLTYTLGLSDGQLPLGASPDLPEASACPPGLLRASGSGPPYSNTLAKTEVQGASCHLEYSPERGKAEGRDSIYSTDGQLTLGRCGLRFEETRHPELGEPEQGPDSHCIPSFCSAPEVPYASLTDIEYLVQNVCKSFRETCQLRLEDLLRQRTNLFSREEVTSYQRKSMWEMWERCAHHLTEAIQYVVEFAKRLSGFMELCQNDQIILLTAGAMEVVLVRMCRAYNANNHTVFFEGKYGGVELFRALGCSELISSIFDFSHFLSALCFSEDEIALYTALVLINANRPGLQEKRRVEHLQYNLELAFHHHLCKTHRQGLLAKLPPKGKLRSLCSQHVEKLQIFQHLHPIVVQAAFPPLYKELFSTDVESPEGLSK
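Using a luciferase readout, inhibitors were identified by reduced reporter activity in Drosophila cells coexpressing a copper-inducible Gal4–ROR gamma fusion and UAS-driven Photinus luciferase, incubated 20 hr after 700 uM copper sulfate.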
a7 integrin act = qHTS for Activators of Integrin-Mediated Alleviation for Muscular Dystrophy; Potency, µM (series often up to 38.3 µM), usual class: activators; alpha7betagal myoblasts, beta-gal FDG fluorescence, 48 h; actives 0.064% (n = 350,000); note: nearly all actives have a fitted effect of over 60% in size
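alpha7betagal+/- myoblasts (passage 13, 250/well) treated 48 h at 37C with compounds at 1:260 dilution of DMSO stock. Lysed, then beta-galactosidase activity read as FDG fluorescence (ex 480/em 540) after 30 min, with pre-read for autofluorescence.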
Gal4-VP16 FLuc = VP16 counterscreen qHTS for inhibitors of ROR gamma transcriptional activity; Drosophila S2 Gal4-VP16 UAS-luciferase, luminescence, 20 h; Potency, µM (series often up to 53.6 µM), actives largely listed as inhibitors; actives 3.5% (n = 310,000); AID 2546, 2010;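 note: Gal4-VP16 expression switched on by copper sulfate through the metallothionein promoter; nearly all actives have a fitted effect of over 50% in size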
uPA surface inh = qHTS for Inhibitors of Cell Surface uPA Generation | cell surface uPA generation assay, qHTS | Potency, µM (series often up to 38.3 µM), hits mostly inhibitors | actives 0.31% (n = 330,000) | AID 540303, 2011; active = well fitted inhibition curve with a large enough effect; inconclusive = small, poorly fitted or top-dose-only effect; inactive = no such curve, though single readings can be large or run the other way; tested in mouse RAW 264.7 cells; note: nearly all actives have a fitted effect of over 55% in size
Numbers stand for hits; [ ] = dose if it differs, or a comment. Compounds with a hit are over-represented: about 5.5% of the library has one in this group of screens. Unless noted, calls come from the whole dose curve; as a rule, active = well fitted curve in the direction sought with a large enough effect; inconclusive = small, poorly fitted or top-dose-only effect, or another doubt; inactive = no such curve, though single readings can be large; an effect the other way counts as inactive or inconclusive.

`Fc1ccc2[nH]c3c(N4CCN(c5ccccc5)CC4)ncnc3c2c1` gave BCR signal inh inconclusive, Mito fusion act inconclusive, RORgamma inh inactive[0.365 µM], a7 integrin act inactive and uPA surface inh inactive.
`COC(=O)c1ccc(Sc2nnnn2-c2ccccc2)c([N+](=O)[O-])c1` gave BCR signal inh inconclusive, Mito fusion act inactive, RORgamma inh 12.6µM, a7 integrin act inactive, Gal4-VP16 FLuc inconclusive and uPA surface inh inactive.
Cc1ccc(NC(=O)c2sc3ncnc(N(C)C4CCCCC4)c3c2C)c(C)c1 was read as BCR signal inh inactive.
Screening Cc1ccc(-n2ncc(N(C)C)c(Cl)c2=O)cc1 returned BCR signal inh inactive, Mito fusion act inactive, RORgamma inh 11µM, a7 integrin act inactive, Gal4-VP16 FLuc inconclusive and uPA surface inh inactive.
For CC(C)(CO)[C@H](O)C(=O)NCCCO the results were RORgamma inh inactive and Gal4-VP16 FLuc inactive.
For COc1cc(C(C[N+](=O)[O-])c2c(C)[nH]c3ccccc23)ccc1O (centres undefined) the results were BCR signal inh inactive, Mito fusion act inactive, RORgamma inh inactive, a7 integrin act inactive, Gal4-VP16 FLuc inactive and uPA surface inh inactive.
O=C(N/N=C/C=C/c1ccco1)c1cccc([N+](=O)[O-])c1 was read as BCR signal inh inconclusive, Mito fusion act inactive, RORgamma inh 5.01µM, a7 integrin act inactive, Gal4-VP16 FLuc 10µM and uPA surface inh inactive.
CCn1c2ccccc2c2nnc(SCc3ccc(C(=O)OC)o3)nc21 was read as BCR signal inh inactive, Mito fusion act inactive, RORgamma inh inconclusive, a7 integrin act inactive, Gal4-VP16 FLuc 13µM and uPA surface inh inactive.
Clc1ccc(C2=NNC(=NCc3ccc4c(c3)OCO4)SC2)cc1 was read as BCR signal inh inactive, Mito fusion act inactive, RORgamma inh inconclusive, a7 integrin act inactive, Gal4-VP16 FLuc inconclusive and uPA surface inh inactive.
CC/C(=N\NC(=S)Nc1cccc(C)c1)c1ccccc1 was read as BCR signal inh inconclusive, Mito fusion act inactive, RORgamma inh inconclusive, a7 integrin act inconclusive, Gal4-VP16 FLuc inconclusive and uPA surface inh inactive.
`COc1ccc(C(=O)Nc2cc(C)on2)c(OC)c1` gave BCR signal inh inactive, Mito fusion act inactive, RORgamma inh inactive, a7 integrin act inactive, Gal4-VP16 FLuc inactive and uPA surface inh inactive.
`Cn1c(CCNC(=O)c2cc(COc3ccc(F)c(F)c3)on2)nc2ccccc21` gave BCR signal inh inactive, Mito fusion act inactive, RORgamma inh inconclusive, a7 integrin act inactive, Gal4-VP16 FLuc inactive and uPA surface inh inactive.
Screening Cc1nn(-c2ccccc2)c(C)c1/C=N/NC(=O)c1cc(-c2cccs2)[nH]n1 returned BCR signal inh 18µM, Mito fusion act inactive, RORgamma inh inactive, a7 integrin act inactive, Gal4-VP16 FLuc inactive and uPA surface inh inconclusive.
`CCc1ccccc1NC(=O)Cn1nnc(C(=O)NCc2cccc(OC)c2)c1N` gave BCR signal inh inactive, Mito fusion act inactive, RORgamma inh inactive, a7 integrin act inactive, Gal4-VP16 FLuc inactive and uPA surface inh 3.98µM.
`O=C(Cc1ccccc1)NC(=S)Nc1ccc2oc(-c3ccccc3)nc2c1` gave BCR signal inh inconclusive, Mito fusion act inactive, RORgamma inh 7.1µM and Gal4-VP16 FLuc 7.1µM.
COC(C(=O)N/N=C(\C)CC(=O)Nc1ccc(Cl)cc1C)c1ccccc1 (centres undefined) was read as BCR signal inh inactive, Mito fusion act inactive, RORgamma inh inactive, a7 integrin act inactive, Gal4-VP16 FLuc inactive and uPA surface inh inactive.
`CN1CCN(CC(=O)N/N=C\c2c[nH]c3ccccc23)CC1` gave BCR signal inh inactive, Mito fusion act inactive, RORgamma inh inconclusive and Gal4-VP16 FLuc 22.4µM.
`Cc1ccc(C(=O)OCC(=O)c2c[nH]c3ccccc23)cc1S(=O)(=O)N1CCCCC1` gave BCR signal inh inactive, Mito fusion act inactive, RORgamma inh inconclusive, a7 integrin act inactive, Gal4-VP16 FLuc inactive and uPA surface inh inactive.
Screening Cn1cccc1C(=O)NCCc1ccccc1 returned BCR signal inh inconclusive, Mito fusion act inactive, RORgamma inh 10µM, a7 integrin act inactive, Gal4-VP16 FLuc 13µM and uPA surface inh inactive.
Screening O=C(CN1C(=O)/C(=C/c2ccccc2F)SC1=S)NC1C=CS(=O)(=O)C1 (centres undefined) returned BCR signal inh inactive, Mito fusion act inactive, RORgamma inh inactive, a7 integrin act inactive, Gal4-VP16 FLuc inactive and uPA surface inh inactive.
O=C(CSc1ccc(Cl)cc1)Nc1cccc(-c2nc3ccccc3[nH]2)c1 was read as BCR signal inh inactive, Mito fusion act inactive, RORgamma inh inconclusive, a7 integrin act inactive, Gal4-VP16 FLuc 10µM and uPA surface inh inactive.
Cc1ccc(-n2nnnc2SCC(=O)Nc2cccnc2Cl)cc1 was read as BCR signal inh inactive, Mito fusion act inactive, RORgamma inh inconclusive, a7 integrin act inactive, Gal4-VP16 FLuc 13µM and uPA surface inh inactive.
Cc1ccc(C(=O)N/N=C/c2c(O)ccc3ccccc23)cn1 was read as BCR signal inh inconclusive, Mito fusion act inactive, RORgamma inh 5µM, a7 integrin act inactive, Gal4-VP16 FLuc 7.1µM and uPA surface inh inconclusive.
`O=C(Nc1cccc2ccccc12)c1cc2c(cc1Br)OCO2` gave BCR signal inh 11µM, Mito fusion act inactive, RORgamma inh inactive, a7 integrin act inactive, Gal4-VP16 FLuc inactive and uPA surface inh inactive.
For CCCCCC/C=C1\CC(C(=O)OCC)Oc2ccccc21 (centres undefined) (tested in a mixture with another compound) the results were RORgamma inh inactive and Gal4-VP16 FLuc inactive.
Oc1ccccc1C=NNc1nc2ccccc2s1 was read as a7 integrin act inactive and uPA surface inh inactive.
Screening O=C(CSc1nncn1-c1cccnc1)N(c1ccccc1)c1ccccc1 returned BCR signal inh inactive, Mito fusion act inactive, RORgamma inh inactive, a7 integrin act inactive, Gal4-VP16 FLuc inactive and uPA surface inh inactive.
Screening Cc1cccc(N2C(=O)N(Cc3cccc(C#N)c3)c3ccccc3S2(=O)=O)c1 returned BCR signal inh inactive.
`Cc1cccc(Oc2nc(-c3ccncc3)nc3ccccc23)c1` gave BCR signal inh inactive, Mito fusion act inactive, RORgamma inh inactive, a7 integrin act inactive, Gal4-VP16 FLuc inactive and uPA surface inh inactive.

Screening data: PubChem, National Center for Advancing Translational Sciences (NCATS)
